# Measured values from PubChem BioAssay.
# Activity calls are given as the source filed them. Unless noted, the rule behind the calls is not given here.
# Tests used:
# [1] = A549 cell viability effects, profiling panel, calcein-AM fluorescence, 48 h, basal (AID 1162); details: higher = more signal; note: test concentration not given here
# [2] = adipocyte viability effects, profiling panel, cell-based, 3T3-L1 adipocytes, calcein-AM fluorescence, 48 h, basal (AID 1163); details: 3T3-L1 adipocytes viability, higher = more signal; note: test concentration not given here
# [3] = HepG2 cell viability effects, profiling panel, calcein-AM fluorescence, 48 h, basal (AID 1164); details: higher = more signal; note: test concentration not given here
# [4] = MM1S cell viability effects, profiling panel, calcein-AM fluorescence, 48 h, basal (AID 1165); details: higher = more signal;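 note: viability of MM1S multiple myeloma cells under basal unstimulated conditions; test concentration not given here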
# [5] = basal RPMI8226 viability, no added stimulus, profiling panel, cell-based, calcein-AM fluorescence, 48 h, PK04 Diversity Set (AID 1166); details: RPMI8226 myeloma viability, higher = more signal;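 note: cells grown under basal conditions without added stimulus; test concentration not given here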
# [6] = basal HepG2 mitochondrial membrane potential changes, profiling panel, cell-based, JC-1 fluorescence, 24 h, 100 nL compound (AID 1167); details: higher = more signal; note: test concentration not given here
# [7] = basal 3T3-L1 adipocyte mitochondrial potential changes, profiling panel, cell-based, JC-1 fluorescence, 3T3-L1 adipocytes, 24 h, 100 nL compound (AID 1168); details: JC-1 mitochondrial fluorescence, higher = more signal, called active from +8 up or from −8 down; note: test concentration not given here
# [8] = basal RPMI8226 mitochondrial membrane potential changes, profiling panel, cell-based, JC-1 fluorescence, 24 h, 100 nL compound (AID 1169); details: RPMI8226 myeloma, JC-1 mitochondrial potential fluorescence, higher = more signal; note: test concentration not given here
# [9] = basal MM1S mitochondrial membrane potential changes, profiling panel, cell-based, JC-1 fluorescence, 24 h, 100 nL compound (AID 1170); details: higher = more signal; note: test concentration not given here
# [10] = A549 lung cancer cell viability effects, profiling panel, resazurin fluorescence, 24 h, PK04 Diversity Set (AID 1171); details: higher = more signal, called active from +8 up or from −8 down; note: test concentration not given here
# [11] = HepG2 liver cancer cell viability effects, profiling panel, resazurin fluorescence, 24 h, PK04 Diversity Set (AID 1172); details: higher = more signal; note: test concentration not given here
# [12] = basal S. cerevisiae growth modulation, no modifier, primary screen, OD600, strain BY4716, 24 h, basal condition (AID 1173); details: OD600, 24 h, higher = more signal, called active from +8 up or from −8 down
# [13] = MM1S myeloma cell viability, profiling panel, resazurin fluorescence, basal, 24 h, PK04 Diversity Set (AID 1174); details: higher = more signal, called active from +8 up or from −8 down;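 note: MM1S multiple myeloma cell line; test concentration not given here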
# [14] = biological target: Dihydroorotate dehydrogenase (quinone), mitochondrial (Plasmodium falciparum (isolate 3D7)) (UniProt Q08210); test: PfDHODH enzyme inhibitors, primary screen, biochemical, C-terminal His tag, absorbance 600 nm (AID 1175); details: DCIP absorbance 600 nm, higher = more signal, called active from +8 up or from −8 down;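 note: recombinant parasite enzyme with a five histidine tag at its C terminus; test concentration not given here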
# Sequence of Dihydroorotate dehydrogenase (quinone), mitochondrial (Plasmodium falciparum (isolate 3D7)) (Q08210 whole entry, looked up): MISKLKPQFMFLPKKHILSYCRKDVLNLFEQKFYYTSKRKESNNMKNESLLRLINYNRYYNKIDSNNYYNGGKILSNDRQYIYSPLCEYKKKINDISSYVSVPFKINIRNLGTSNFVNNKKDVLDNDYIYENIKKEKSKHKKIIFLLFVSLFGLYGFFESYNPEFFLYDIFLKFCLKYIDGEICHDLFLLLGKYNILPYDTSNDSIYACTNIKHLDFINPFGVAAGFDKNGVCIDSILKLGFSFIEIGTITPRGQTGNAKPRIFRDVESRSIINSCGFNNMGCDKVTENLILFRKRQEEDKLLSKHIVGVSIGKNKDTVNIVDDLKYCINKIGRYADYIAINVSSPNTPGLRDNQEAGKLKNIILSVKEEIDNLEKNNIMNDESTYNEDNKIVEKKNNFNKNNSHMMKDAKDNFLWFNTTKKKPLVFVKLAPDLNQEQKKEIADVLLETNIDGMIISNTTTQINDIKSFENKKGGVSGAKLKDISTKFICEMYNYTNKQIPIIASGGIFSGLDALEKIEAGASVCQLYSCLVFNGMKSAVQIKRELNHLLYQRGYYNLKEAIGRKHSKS
# [15] = P. aeruginosa biofilm formation inhibitors, primary screen, strain PAO1, LB-PBS medium, absorbance 600 nm (AID 1176); note: test concentration not given here; details: P. aeruginosa PAO1 growth/biofilm, A600, 12 h; higher = more signal
# [16] = S. cerevisiae RM11-1a growth modifiers, primary screen, strain RM11-1a, OD600, basal, 24 h (AID 1177); details: OD600, 24 h, higher = more signal, called active from +8 up or from −8 down;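 note: cultures grown under basal conditions with no added stressor; test concentration not given here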
# [17] = E. coli acrAB mutant growth effects, primary screen, E. coli filamentation inducers, strain DRC39, OD650, 24 h (AID 1178); details: higher = more signal, called active from +8 up or from −8 down;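 note: growth measured as culture turbidity by optical density at 650 nm; test concentration not given here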
# [18] = E. coli acrAB mutant growth effects, primary screen, E. coli filamentation inducers, strain DRC39, OD650, 48 h (AID 1179);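 note: screen aims at cell division blockers that make cells filament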; details: E. coli DRC39 delta-acrAB growth, higher = more signal, called active from +8 up or from −8 down
# [19] = RPMI8226 myeloma cell viability, profiling panel, resazurin fluorescence, basal, 24 h, PK04 Diversity Set (AID 1180); details: higher = more signal;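 note: RPMI8826 multiple myeloma cell line at 5000 cells per well; test concentration not given here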
# [20] = biological target: E3 ubiquitin-protein ligase XIAP (Homo sapiens) (UniProt P98170); test: XIAP binders, primary screen, biophysical, small-molecule microarray, fluorescence 635 nm (AID 1181); details: small-molecule microarray binding, higher = more signal;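 note: score merges 667 nm emission and signal to noise over triplicate slides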
# Sequence of E3 ubiquitin-protein ligase XIAP (Homo sapiens) (P98170 whole entry, looked up): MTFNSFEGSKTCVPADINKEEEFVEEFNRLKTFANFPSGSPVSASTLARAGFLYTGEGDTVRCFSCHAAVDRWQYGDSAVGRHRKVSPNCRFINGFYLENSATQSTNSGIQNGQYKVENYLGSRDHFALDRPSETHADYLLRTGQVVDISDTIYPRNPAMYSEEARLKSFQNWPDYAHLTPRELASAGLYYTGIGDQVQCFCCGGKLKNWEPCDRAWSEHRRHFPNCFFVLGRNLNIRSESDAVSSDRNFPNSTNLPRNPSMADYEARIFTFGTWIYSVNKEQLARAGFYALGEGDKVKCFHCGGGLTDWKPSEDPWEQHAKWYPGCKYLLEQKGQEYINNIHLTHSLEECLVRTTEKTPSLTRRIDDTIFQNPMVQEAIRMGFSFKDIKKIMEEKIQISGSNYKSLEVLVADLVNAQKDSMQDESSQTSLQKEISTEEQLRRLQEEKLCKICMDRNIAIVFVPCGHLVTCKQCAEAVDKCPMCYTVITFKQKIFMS
SMILES,z-score [1],z-score [2],z-score [3],z-score [4],z-score [5],z-score [6],z-score [7],z-score [8],z-score [9],z-score [10],z-score [11],z-score [12],z-score [13],composite z-score [14],z-score [15],z-score [16],z-score [17],z-score [18],z-score [19],composite z-score [20]
C=C[C@H](C)[C@H](OC(=O)Nc1ccc(SC)cc1)c1ccc(O)c2ccccc12,-0.561,-0.557,-1.51,-2.74,-3.78,-3.16,-0.818 (inactive),-0.939,-1.51,-1.12 (inactive),-1.13,-18.5 (active),-3.69 (inactive),-2.47 (inactive),0.802 (inactive),-3.62 (inactive),-1.46 (inactive),-1.6 (inactive),-2.55,0.0528
COCC1=C([C@H](O)CCc2ccccc2)[C@H](CO)[C@@H]2C(=O)N(C)C(=O)[C@@H]2C1,0.803,-0.473,0.693,0.347,-0.243,0.618,-0.368 (inactive),0.442,0.341,-0.515 (inactive),-0.548,-1.66 (inactive),0.244 (inactive),-0.0291 (inactive),0.908 (inactive),0.1 (inactive),2.16 (inactive),1.65 (inactive),0.544,-0.353
COC(=O)C(CC#Cc1ccc2c(c1)[C@]1(C(=O)N2)[C@H](c2ccc(O)cc2)N2[C@H](c3ccccc3)[C@H](c3ccccc3)OC(=O)[C@H]2[C@@H]1C(N)=O)C(=O)OC,1.43,-0.0866,0.188,0.244,0.728,1.44,0.673 (inactive),-0.846,-0.0448,1.42 (inactive),1.09,-0.773 (inactive),0.455 (inactive),0.133 (inactive),1.28 (inactive),-0.864 (inactive),1.68 (inactive),2.08 (inactive),1.1,0.153
Cc1ccccc1C(O)C1C=CC2C(=O)N(C)C(=O)C2N1Nc1ccc([N+](=O)[O-])cc1[N+](=O)[O-] (stereo not given),0.544,-0.729,0.839,-1.04,-0.582,-1.57,-1.15 (inactive),-0.0251,-1.09,-0.372 (inactive),-0.138,1.09 (inactive),-0.729 (inactive),-0.286 (inactive),0.186 (inactive),0.446 (inactive),-0.456 (inactive),-0.401 (inactive),-0.963,-0.0172
O=C1O[C@@H](c2ccccc2)[C@@H](c2ccccc2)N2[C@@H](c3ccc(O)cc3)[C@]3(C(=O)Nc4ccc(C#CC5(O)CCCCCC5)cc43)[C@@H](C(=O)N3CCN(c4ncccn4)CC3)[C@H]12,-0.415,0.292,-0.458,-0.0835,-0.813,-0.512,-0.68 (inactive),-1.05,-0.203,0.533 (inactive),1.63,-0.271 (inactive),0.0176 (inactive),-1.08 (inactive),-0.641 (inactive),0.642 (inactive),0.614 (inactive),0.11 (inactive),1.1,-0.127
C#CCOC(=O)N[C@H](C=CCCCC)c1ccccc1,-1.18,-0.115,-0.517,-0.334,-0.508,1.47,-0.62 (inactive),0.15,0.0811,-0.28 (inactive),0.063,0.578 (inactive),-0.883 (inactive),-0.837 (inactive),0.936 (inactive),-0.0736 (inactive),-0.467 (inactive),-0.424 (inactive),-0.137,-0.0133
COCCCNC(=O)[C@]1(Cc2ccccc2)N=C(c2ccc(OCCCO)cc2)O[C@@H]1c1ccccc1N=[N+]=[N-],-1.8,1.77,-1.47,-1.78,-4.29,1.29,0.235 (inactive),-1.1,-1.73,-1.09 (inactive),0.0754,-1.75 (inactive),-2.61 (inactive),0.828 (inactive),-0.674 (inactive),-0.355 (inactive),1.27 (inactive),0.642 (inactive),-2.73,-0.02
CN1C(=O)C2C=CC(C(O)COCc3ccccc3)N(Nc3ccccc3)C2C1=O (stereo not given),-0.115,-1.24,-0.465,0.225,0.192,-1.05,0.0756 (inactive),-0.0145,-0.178,0.105 (inactive),0.425,-0.396 (inactive),-0.825 (inactive),-0.284 (inactive),-0.0346 (inactive),0.328 (inactive),-0.925 (inactive),0.0813 (inactive),0.182,0.267
CC(C)N1CC=CC23O[C@@H]4C=CCOC(=O)[C@@H]4[C@H]2C(=O)N(CCCCCCO)[C@@H]3C1=O (stereo not given in full),0.0698,0.105,-0.684,1.17,0.255,-0.202,-0.109 (inactive),0.0854,-0.249,0.64 (inactive),0.821,0.562 (inactive),-0.581 (inactive),-1.07 (inactive),0.165 (inactive),-0.21 (inactive),0.412 (inactive),0.24 (inactive),0.704,0.0342
CN(C)CCCC[C@@H]1NC(=O)[C@H]2C[C@@H](C(=O)NCCCCCCNC(=O)CS)[C@@H](c3ccc(O)cc3)N2C1=O,-0.877,0.0215,-1.35,-0.245,-1.02,-1.45,-0.715 (inactive),0.683,0.441,-0.415 (inactive),0.183,-0.213 (inactive),-0.614 (inactive),-0.368 (inactive),0.022 (inactive),-0.48 (inactive),0.0961 (inactive),-0.509 (inactive),-0.892,-0.0749
C=C(C(=O)CC[C@H](OC(=O)c1cccnc1)c1ccc(OCCO)cc1)C(C)C,-0.328,0.165,-0.823,-3.3,-1.75,0.149,-0.00639 (inactive),-0.634,-1.45,-0.569 (inactive),-0.688,-0.303 (inactive),-2.35 (inactive),0.349 (inactive),0.273 (inactive),0.899 (inactive),-0.97 (inactive),-0.899 (inactive),-2.53,0.158
CCCC=C(CCC)[C@@H](NS(=O)(=O)CC)c1ccccc1,-2.33,-0.924,-1.71,-2.83,-3.64,-2.68,-0.517 (inactive),-0.889,-0.177,0.677 (inactive),0.281,1.32 (inactive),-0.364 (inactive),-0.317 (inactive),0.302 (inactive),0.462 (inactive),-1.1 (inactive),-0.0887 (inactive),-0.745,0.23
COCCOC(=O)N1C(=O)[C@@]2(c3cc(C#CCCO)ccc31)[C@H](C(=O)N1CCc3cc(OC)c(OC)cc3C1)[C@H]1C(=O)O[C@H](c3ccccc3)[C@H](c3ccccc3)N1[C@@H]2c1ccc(OCCO)cc1,1.31,1.05,1.15,0.214,1.23,-0.495,1.21 (inactive),-0.532,-0.901,0.86 (inactive),1.36,0.543 (inactive),0.665 (inactive),-1.45 (inactive),2.19 (inactive),0.0817 (inactive),0.443 (inactive),1.75 (inactive),0.152,-0.0412
C[C@]12C(=O)N(CCCO)[C@@H]3C(=O)N(c4ccc(Cl)cc4)CC=CC31O[C@@H]1/C=C\CCCOC(=O)C12 (stereo not given in full),0.348,0.922,-0.114,0.14,-0.191,-0.665,-1.25 (inactive),-0.0538,1.18,-0.0576 (inactive),-0.468,-0.0146 (inactive),-0.291 (inactive),0.0021 (inactive),-0.553 (inactive),-0.965 (inactive),-0.477 (inactive),-0.464 (inactive),-0.217,0.734
CC(C)C(CO)N1C(=O)[C@@H]2[C@H]3C(=O)OCC=C[C@H]3OC23C=CCN(Cn2nnc4ccccc42)C(=O)[C@@H]13 (stereo not given in full),-0.746,-0.191,-0.751,0.48,-0.653,-0.578,-0.373 (inactive),0.432,0.281,-0.274 (inactive),0.288,0.959 (inactive),-0.281 (inactive),0.237 (inactive),0.894 (inactive),0.68 (inactive),-0.497 (inactive),-0.708 (inactive),-0.0558,0.175
CC(C)CCC[C@@H](C)[C@H]1CC[C@@]2(C)C3=C(CC[C@]12C)[C@@]1(C)CC[C@H](OC(=O)C(C)(C)C)C(C)(C)C1CC3 (stereo not given in full),2.49,1.66,1.12,0.933,-0.129,1.15,0.39 (inactive),0.363,-1.44,0.221 (inactive),0.411,-0.743 (inactive),0.0609 (inactive),-2.48 (inactive),1.65 (inactive),-4.69 (inactive),1.41 (inactive),-0.805 (inactive),0.662,0.0356
